Values joined by “and” are separate entries in the source; they are usually repeats but may differ in a detail not shown here. Equal entries are not always repeated. The whole screen tested about 6,400 compounds, of which about 610 (9.5%) were called active. The list comes from a sample in which actives are over-represented; it also holds similar structures and randomly drawn compounds. Values without a mark were called inactive. No stated cut-off is given here; in the data, active means activity change below about -70%; inconclusive means no clear call, values can overlap the other calls; inactive means above that.
Assay: Toxoplasma gondii ME49Luc growth in HeLa cells, luciferase, no IFN-y, primary screen (AID 1259421)
Details: T. gondii ME49Luc in HeLa, 72 h, active compounds read low, concentration not given here

SMILES | activity change, negative = inhibition
Cc1cccc(Oc2cnc(=O)[nH]c2)c1 | 9.21%
Cn1c(=O)cc(N2CCCC(N)C2)n(Cc2cc(F)ccc2C#N)c1=O (centres undefined) | 0.449%
N[C@@H]1[C@@H](O)[C@H](O)[C@@H](CO)O[C@H]1O | 1.35%
COCCn1c2c([n+](Cc3cnccn3)c1C)C(=O)c1ccccc1C2=O | -83.1% (active) and -81.3% (active)
CC(C)N1CCN(c2ccc(C(=O)c3c(-c4ccc(O)cc4)sc4cc(O)ccc34)cc2)CC1 | -3.21% and -13.9%
COc1cc(-c2ncn(/C=C\C(=O)OC(C)C)n2)cc(C(F)(F)F)c1 | -86.8% (active)
CN1CCN(c2ccc(OC(F)(F)F)c(Nc3ncc4c(n3)-c3c(c(C(N)=O)nn3CCO)CC4)c2)CC1 | -90.8% (active)
NC(=O)c1ccc(-c2nc(-c3ccc4c(c3)OCCO4)c(-c3ccccn3)[nH]2)cc1 | 25.7% and -23.2%
C=C[C@@]1(C)CC(=O)[C@@]2(O)[C@](C)(O1)[C@@H](OC(C)=O)[C@@H](O)C1C(C)(C)CC[C@H](O)[C@@]12C (some centres undefined) | 6.95%
COc1cc(OC)c(/C=C/S(=O)(=O)Cc2ccc(OC)c(NCC(=O)O)c2)c(OC)c1 | -46.4%
CC(=O)SCCC(=O)N1C(C)CCCC1C(=O)O (centres undefined) | 20.2%
CC(=O)[C@@]1(O)CCC2C3CCC4=CC(=O)CC[C@]4(C)C3CC[C@@]21C (some centres undefined) | 6.92% and 3.13%
CC(C)[C@H](CO)Nc1nc(Nc2ccc(C(=O)O)c(Cl)c2)c2ncn(C(C)C)c2n1 | 13% and 1.51%
CCCCC(C=O)NC(=O)C(CC(C)C)NC(=O)OCc1ccccc1 (centres undefined) | 10.2%
Oc1ccccc1-c1nnco1 | 11.7%
O=c1c(-c2ccc(O)cc2)coc2c(C3O[C@H](CO)[C@@H](O)[C@H](O)[C@H]3O)c(O)ccc12 (some centres undefined) | -5.75%
N[C@@H](CSCC(=O)O)C(=O)O | 14.1%
C=C1CC[C@H](O)C/C1=C/C=C1\CCC[C@]2(C)[C@@H]([C@H](C)CCCC(C)C)CC[C@@H]12 | -78.3% (active)
C[C@@H]1CC2C3C[C@H](F)C4=CC(=O)C=C[C@]4(C)[C@@]3(F)[C@@H](O)C[C@]2(C)[C@@]1(O)C(=O)CO (some centres undefined) | 1.95%
CNC(=O)c1nn(C)c2c1C(C)(C)Cc1cnc(Nc3ccc(N4CCN(C)CC4)cc3)nc1-2 | -73.5% (active)
C[C@@H]1CC2C3CCC4=CC(=O)C=C[C@]4(C)[C@@]3(F)[C@@H](O)C[C@]2(C)[C@@]1(O)C(=O)CO (some centres undefined) | -4.17%
CO[C@H]1CC(O[C@@H]2/C(C)=C/C[C@@H]3C[C@@H](C[C@]4(C=C[C@H](C)[C@@H](C5CCCCC5)O4)O3)OC(=O)[C@@H]3C=C(C)[C@@H](O)[C@H]4OC/C(=C\C=C\[C@@H]2C)[C@]43O)O[C@@H](C)C1O[C@H]1C[C@H](OC)[C@@H](O)[C@H](C)O1 (some centres undefined) | -62.7%
CC(C)(C)c1cc(/C=C(\C#N)C(N)=S)cc(C(C)(C)C)c1O | -82.2% (active) and -86% (active)
CCCCCCCCN1C(=O)C(C(C)=O)=C(C)C1(C)O (centres undefined) | 12.4%
CC(C)n1cnc2c(NCc3ccccc3)nc(NCCCO)nc21 | 0.139%

SMILES | activity change, negative = inhibition
CC(=O)OCC(=O)[C@H]1CC[C@H]2[C@@H]3CCC4=CC(=O)CC[C@]4(C)[C@H]3CC[C@]12C | -73.9% (active) and -75.9% (active)
COc1nc(N)nc2c1ncn2[C@@H]1O[C@H](CO)[C@@H](O)[C@@H]1O | -2.56% and 14.5%
CN(C)C(=O)NC1CCC(CCN2CCN(c3cccc(Cl)c3Cl)CC2)CC1 (centres undefined) | 3.31%
NC(N)=Nc1nc(CSCC/C(N)=N\S(N)(=O)=O)cs1 | 15.8% and 7.35%
N#CC(C#N)Cc1ccc(O)cc1 | 0.596%
CCCCC(=O)O[C@]1(C(=O)CO)CCC2C3CCC4=CC(=O)CC[C@]4(C)C3[C@@H](O)C[C@@]21C (some centres undefined) | 0.149% and 0.816%
CCCCCCCC/C=C/C(=O)O | 1.14%
Nc1ncnc2c1C(=O)N(c1ccc(C3CCC(CC(=O)O)CC3)cc1)CCO2 (centres undefined) | 6.2%
CC[C@@]1(C2O[C@@H](C3O[C@@](O)(CO)[C@H](C)C[C@@H]3C)C[C@@H]2C)CC[C@H]([C@]2(C)CC[C@]3(C[C@H](O)[C@@H](C)[C@@H]([C@@H](C)[C@@H](OC)[C@H](C)C(=O)O)O3)O2)O1 (some centres undefined) | -80.3% (active)
CCOC(=O)C(CCc1ccccc1)NC1CCc2ccccc2N(CC(=O)O)C1=O (centres undefined) | 3.98%
CCN(CC)CCn1c(=O)c(Cc2ccc(OC)cc2)nc2ccccc21 | -5.78%
CC(C)NC[C@@H](C(=O)N1CCN(c2ncnc3c2[C@H](C)C[C@@H]3O)CC1)c1ccc(Cl)cc1 | 9.17%
COc1cc([C@@H]2c3cc4c(cc3C(OC3O[C@@H]5COC(C)O[C@H]5[C@H](O)[C@H]3O)C3COC(=O)[C@@H]32)OCO4)cc(OC)c1O (some centres undefined) | -0.506%
CCCCC(=O)N(Cc1ccc(-c2ccccc2-c2nn[nH]n2)cc1)[C@H](C(=O)O)C(C)C | -0.624% and 4.63%
OC1O[C@@H]2COC(c3ccccc3)O[C@H]2[C@H](O)[C@H]1O (some centres undefined) | 36.7%
CCOC(=O)CCNc1cc(N2CCc3ccccc3CC2)nc(-c2ccccn2)n1 | -57.4%
c1ccc(-c2nn3c(c2-c2ccnc4cc(OCCN5CCOCC5)ccc24)CCC3)nc1 | -32.4%
Cc1ccc(/C=C2/CNC/C(=C\c3ccc(C)cc3)C2=O)cc1 | -85.7% (active)
CN(C)CCCO[C@H]1[C@@H](C(O)CO)OC2OC(C)(C)O[C@@H]21 (some centres undefined) | 4.68%
Cc1cccc(C)c1NC(=O)/N=C1/CCCN1C | 6.63%
CCOC(=O)C(C)Oc1cccc2c(=O)n(CC(=O)Nc3ccc4c(c3)OCCO4)ccc12 (centres undefined) | 14.7%
O=c1cc(N2CCOCC2)oc2c(-c3ccccc3)cccc12 | 13.4%
CCCCOc1c(C(=O)c2c(F)cc(C)cc2F)cnc2n[nH]cc12 | -88.2% (active)
CO/N=C(/C(=O)NC1C(=O)N2C(C(=O)O)=C(C[N+]3(C)CCCC3)CSC12)c1csc(N)n1 (centres undefined) | 6.5%

Source: PubChem BioAssay AID1259421 (Broad Institute, 2018)
